# Results filed as inconclusive are left out. The source made the active and inactive calls. Unless noted, calls follow the shape of the full dose curve.
# Columns and labels:
# [1] = qHTS drug screen for cell cycle checkpoint inhibitors in PARPi-resistant BRCA-mutant ovarian cancer cell lines. (AID 1963452); details: PEO1/OlaR viability, CellTiter-Glo luminescence, 96 h; for Z-AUC: stronger effect = lower value; also: potency is read from the fitted curve at half-maximal effect
# In short: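 PEO1, PEO4 and PEO1/OlaR ovarian cancer cells, 600 per well, exposed 96 h at 37C to a dilution series. Viability read by CellTiter-Glo luminescence, normalized to DMSO and empty wells; activity summarized as Z-AUC.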
# [2] = biological target: Nuclear receptor subfamily 1 group I member 2 (Homo sapiens) (UniProt O75469); assay: Dual reporter qHTS for agonist of Pregnane X Receptor (hPXR) against the NCATS DSHEA and TCM libraries: Luminescence readout (AID 1920059; active = well fitted curve in the direction sought with a large enough effect; an effect the other way counts as inactive or inconclusive; also: 0% is about no effect); details: hPXR dual reporter cells, luciferase luminescence agonist; series mostly up to 40 µM
# Chain of Nuclear receptor subfamily 1 group I member 2 (Homo sapiens) (O75469 whole entry, looked up): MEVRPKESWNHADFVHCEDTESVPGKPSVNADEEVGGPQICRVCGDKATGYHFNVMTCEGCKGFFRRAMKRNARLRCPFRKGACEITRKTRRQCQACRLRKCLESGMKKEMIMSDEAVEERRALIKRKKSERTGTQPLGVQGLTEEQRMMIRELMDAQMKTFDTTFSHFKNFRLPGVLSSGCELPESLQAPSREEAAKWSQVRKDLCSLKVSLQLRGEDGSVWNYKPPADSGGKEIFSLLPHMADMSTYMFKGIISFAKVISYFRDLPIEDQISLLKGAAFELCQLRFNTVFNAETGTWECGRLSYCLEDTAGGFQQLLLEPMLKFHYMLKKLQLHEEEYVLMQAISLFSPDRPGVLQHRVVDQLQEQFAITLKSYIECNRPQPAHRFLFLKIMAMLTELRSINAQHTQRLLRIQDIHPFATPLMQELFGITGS
# Excerpt: Assay Development and Screening Technology Laboratory (ADST)
# National Center for Advancing Translational Sciences (NCATS), Rockville, MD
# National Institute of Health (NIH), Bethesda, Maryland
# Dietary Supplements and Natural Products have minor oversight of their safety and efficacy. We assembled a collection of Dietary Supplements and Natural Products (DSNP) as well as Traditional Chinese Medicinal (TCM) Plant extracts, which were screened against an in vitro panel of assays, including a liver cytochrome p450 enzyme panel, CAR/PXR signaling pathways, and P-gp transporter assays, to assess their activity. This pipeline facilitated the interrogation of Natural Product-Drug Interaction (NaPDI) through prominent metabolizing pathways. In addition, we compared the activity profiles of the DSNP/TCM substances with those of an approved drug collection. Many of the approved drugs have well-annotated mechanisms of action (MOA) while the MOAs for most of the DSNP and TCM samples remain unknown. Based on the premise that compounds with similar activity profiles tend to share similar targets or MOA, we clustered the library activity profiles to identify overlap with the NCATS Pharmaceutical Collection to predict the MOAs of the DSNP/TCM substances. Overall, we highlight four significant bioactivity profiles (measured by p-values) as examples of this prediction. To assess broad cytotoxicity, we employed screening against a HepG2 cell line. In addition, transporter-mediated drug interactions are utilized in the characterization of DDIs using a P-glycoprotein (P-gp) assays. To profile potential P-gp activity, a differential cell viability was measured against two cell lines: a parental KB-3-1 human cervical adenocarcinoma cell line and the drug-resistant subline KB-8-5-11 that overexpresses P-gp.
# To this end, we profiled both collections for potential CAR and/or PXR activity, employing a previously published 1536-well qHTS assay.
# [1] […]
# 8; Read; Fluorescence; ViewLux plate reader. […]
# 11; Read; Luminescence; ViewLux plate reader. […]
# [3] = biological target: Nuclear receptor subfamily 1 group I member 2 (Homo sapiens) (UniProt O75469); assay: Dual reporter qHTS for antagonist of Pregnane X Receptor (hPXR) against the NCATS DSHEA and TCM libraries: Luminescence Readout (AID 1920060; active = well fitted curve in the direction sought with a large enough effect; an effect the other way counts as inactive or inconclusive;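 also: HepG2 cells carrying hPXR luciferase reporter stimulated with rifampicin at 2 µM; 0% is about no effect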); details: hPXR dual reporter cells, luciferase luminescence, antagonist mode; series mostly up to 40 µM
# In short: (§1)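 In antagonist mode, 2 uM rifampicin was added to hPXR-Luc HepG2 cells alongside test substances, incubated 24 h at 37 C; luminescence gave reporter activity, and CellTiter-Fluor fluorescence (405/540 nm) gave viability.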
# [4] = Dual reporter qHTS for antagonist of Pregnane X Receptor (hPXR) against the NCATS DSHEA and TCM libraries: Fluorescence Readout (AID 1920061; active = well fitted curve in the direction sought with a large enough effect; an effect the other way counts as inactive or inconclusive; also: 0% is about no effect); details: PXR dual reporter cells, antagonist mode; series mostly up to 40 µM
# In short: as §1
# [5] = qHTS for identification of novel therapeutic agents for treatment of microphthalmiaassociated transcription factor (MiT) renal cell carcinoma (RCC) (AID 1963991); details: CellTiter-Glo, 48 h, stronger effect = lower value
# In short: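 Curves over 11 concentrations were fitted to CellTiter-Glo luminescence, scaled between empty wells (0%) and DMSO (100%) viability. Cells were UOK109, UOK124 and UOK145 TFE3-fusion RCC lines at 500/well, exposed 48 hours at 37 C.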
# [6] = measured here: PEO1 parental Z-AUC
compound,measurement,setting,value
Clc1cc(Cl)cc(CNc2ncncc2-c2ccc3c(c2)OCO3)c1,Z-AUC,[1],0.335 (inactive)
same,Z-AUC,[1]; [6],-0.24
same,Z-AUC,[1]; measured here: PEO4 Z-AUC,-0.467
CC(C)(C)Cn1c(N)nc2ccc(-c3[nH]c(C(C)(C)C)nc3-c3ccc(F)cc3)nc21,Z-AUC,[1],-0.716 (inactive)
same,Z-AUC,[1]; [6],-1.14
same,Z-AUC,[1]; measured here: PEO4 Z-AUC,-1.15
O=C1C[C@@H](c2ccc(O)cc2)Oc2cc(O)cc(O)c21,Z-AUC,[1],0.649 (inactive)
same,Z-AUC,[1]; [6],1.18
same,Z-AUC,[1]; measured here: PEO4 Z-AUC,1.28
C[N+](C)(C)CC(=O)O,Z-AUC,[1],-0.734 (inactive)
same,Z-AUC,[1]; [6],0.456
same,Z-AUC,[1]; measured here: PEO4 Z-AUC,-0.678
O=c1c(-c2ccc(O)cc2)coc2cc(O[C@@H]3O[C@H](CO)[C@H](O)[C@H](O)[C@H]3O)ccc12,Potency,[2],inactive
same,outcome,[3],inactive
same,outcome,[4],inactive
same,z-score,"[5]; TFE3-RCC UOK109 viability, measured here: UOK109 Z-AUC",0.945
same,z-score,"[5]; TFE3-RCC viability, measured here: UOK124 Z-AUC",2.11
same,z-score,"[5]; TFE3-RCC viability, measured here: UOK145 Z-AUC",1.28
CC(C)C[C@H](CC(=O)O)C(=O)N[C@@H](Cc1c[nH]c2ccccc12)C(=O)N[C@@H](C)c1ccccc1,Z-AUC,[1],1.58 (inactive)
same,Z-AUC,[1]; [6],1.54
same,Z-AUC,[1]; measured here: PEO4 Z-AUC,1.63
CC(=O)OC1C(C)OC(Oc2c(-c3ccc(O)cc3)oc3cc(O)cc(O)c3c2=O)C(O)C1OC(C)=O (configuration not stated),Z-AUC,[1],-0.58 (inactive)
same,Z-AUC,[1]; [6],-0.801
same,Z-AUC,[1]; measured here: PEO4 Z-AUC,-0.512
Cc1cccc(Nc2nc(-c3ccncc3)cs2)c1,Z-AUC,[1],0.772 (inactive)
same,Z-AUC,[1]; [6],0.626
same,Z-AUC,[1]; measured here: PEO4 Z-AUC,0.437
CN1CCN(CCOc2cc(OC3CCOCC3)c3c(Nc4c(Cl)ccc5c4OCO5)ncnc3c2)CC1,Z-AUC,[1],0.642 (inactive)
same,Z-AUC,[1]; [6],0.934
same,Z-AUC,[1]; measured here: PEO4 Z-AUC,1.23
Oc1ccc(C2CCN(c3ccnc4ccccc34)CC2)cc1O,Z-AUC,[1],0.817 (inactive)
same,Z-AUC,[1]; [6],-0.32
same,Z-AUC,[1]; measured here: PEO4 Z-AUC,0.401
CCCCCCCCCCCC1=C(O)C(=O)C=C(O)C1=O,Z-AUC,[1],1.62 (inactive)
same,Z-AUC,[1]; [6],1.09
same,Z-AUC,[1]; measured here: PEO4 Z-AUC,1.19
COc1cccc2c1CCCC2CCCN1CCN(C2CCCCC2)CC1 (configuration not stated),Z-AUC,[1],0.972 (inactive)
same,Z-AUC,[1]; [6],0.889
same,Z-AUC,[1]; measured here: PEO4 Z-AUC,0.366
NC(=O)c1cnc(-c2ccc(C3(N)CCC3)cc2)c(-c2ccccc2)c1,Z-AUC,[1],0.0998 (inactive)
same,Z-AUC,[1]; [6],-0.472
same,Z-AUC,[1]; measured here: PEO4 Z-AUC,-0.533
CC(C)C(=O)Nc1ncc(-c2cc(C(F)F)nn2-c2c(Cl)cccc2Cl)s1,Z-AUC,[1],-0.482 (inactive)
same,Z-AUC,[1]; [6],0.209
same,Z-AUC,[1]; measured here: PEO4 Z-AUC,0.42
CN[C@@H](C)C(=O)N[C@H]1CN(C(=O)CC(C)C)CC[C@H]2CC[C@@H](C(=O)NC(c3ccccc3)c3ccccc3)N2C1=O,Z-AUC,[1],0.77 (inactive)
same,Z-AUC,[1]; [6],0.371
same,Z-AUC,[1]; measured here: PEO4 Z-AUC,-0.22
CC(C)(C)OC(=O)N[C@H]1CCCCCC=C[C@@H]2C[C@@]2(C(=O)NS(=O)(=O)C2CC2)NC(=O)[C@@H]2C[C@@H](OC(=O)N3Cc4cccc(F)c4C3)CN2C1=O,Z-AUC,[1],0.565 (inactive)
same,Z-AUC,[1]; [6],0.658
same,Z-AUC,[1]; measured here: PEO4 Z-AUC,1.2
COc1ccc(-c2cc(=O)c3c(O)cc(O)cc3o2)cc1O,Z-AUC,[1],0.388 (inactive)
same,Z-AUC,[1]; [6],0.498
same,Z-AUC,[1]; measured here: PEO4 Z-AUC,0.413
O=C(O)CCC1CCC(c2cc(F)ccc2F)(S(=O)(=O)c2ccc(Cl)cc2)CC1 (configuration not stated),Z-AUC,[1],1.02 (inactive)
same,Z-AUC,[1]; [6],0.969
same,Z-AUC,[1]; measured here: PEO4 Z-AUC,0.83
Cc1ccc(Nc2cc(-c3cccc(N4C(=O)c5ccccc5C4=O)c3)ncn2)cc1NS(C)(=O)=O,Z-AUC,[1],-0.648 (inactive)
same,Z-AUC,[1]; [6],-0.644
same,Z-AUC,[1]; measured here: PEO4 Z-AUC,-0.365
CO[C@H]1C(=O)[C@]2(C)[C@@H](OC)C[C@H]3OC[C@@]3(OC(C)=O)[C@H]2[C@H](OC(=O)c2ccccc2)[C@]2(O)C[C@H](OC(=O)[C@H](O)[C@@H](NC(=O)OC(C)(C)C)c3ccccc3)C(C)=C1C2(C)C,Potency,[1],7.8 nM (active)
same,Z-AUC,[1]; [6],-2.35
same,Z-AUC,[1]; measured here: PEO4 Z-AUC,-2.45
CCOC(CN1C(=O)[C@](CC(=O)Nc2ccc(C)cc2)(NC(=O)Nc2ccc(C)cc2)c2ccccc21)OCC,Z-AUC,[1],1.21 (inactive)
same,Z-AUC,[1]; [6],1.06
same,Z-AUC,[1]; measured here: PEO4 Z-AUC,1.28
CC[C@@]1(O)C[C@H](O[C@H]2C[C@H](N(C)C)[C@H](O[C@H]3C[C@H](O)[C@H](O[C@H]4CCC(=O)[C@H](C)O4)[C@H](C)O3)[C@H](C)O2)c2c(cc3c(c2O)C(=O)c2c(O)cccc2C3=O)[C@@H]1C(=O)OC,Z-AUC,[1],-0.814 (inactive)
same,Z-AUC,[1]; [6],-0.555
same,Z-AUC,[1]; measured here: PEO4 Z-AUC,-0.946
Cc1c(NC(=O)c2ccc(C(C)(C)C)cc2)cccc1-c1cn(C)c(=O)c(Nc2ccc(C(=O)N3CCOCC3)cc2)n1,Z-AUC,[1],1.16 (inactive)
same,Z-AUC,[1]; [6],0.745
same,Z-AUC,[1]; measured here: PEO4 Z-AUC,0.879
CCCCCNC(=O)N1CCC(CN(Cc2ccc(Cl)cc2)Cc2ccc([N+](=O)[O-])s2)C1 (configuration not stated),Z-AUC,[1],-0.865 (inactive)
same,Z-AUC,[1]; [6],0.128
same,Z-AUC,[1]; measured here: PEO4 Z-AUC,-0.734
C=C1C(=O)OC(CCCCCCCC)C1C(=O)O (configuration not stated),Z-AUC,[1],0.778 (inactive)
same,Z-AUC,[1]; [6],0.453
same,Z-AUC,[1]; measured here: PEO4 Z-AUC,0.342
Cc1ccc(C(C)(O)c2nc3ccccc3s2)c(C)c1 (configuration not stated),Z-AUC,[1],0.398 (inactive)
same,Z-AUC,[1]; [6],0.537
same,Z-AUC,[1]; measured here: PEO4 Z-AUC,0.368
CCOC(=O)C1=C(N)Oc2ccc(Br)cc2C1C(C#N)C(=O)OCC (configuration not stated),Z-AUC,[1],1.64 (inactive)
same,Z-AUC,[1]; [6],1.22
same,Z-AUC,[1]; measured here: PEO4 Z-AUC,1.22
CC(=O)Oc1cc2c(s1)CCN(C(C(=O)C1CC1)c1ccccc1F)C2 (configuration not stated),Z-AUC,[1],0.888 (inactive)
same,Z-AUC,[1]; [6],0.469
same,Z-AUC,[1]; measured here: PEO4 Z-AUC,0.814
